Data reported in ChEMBL document CHEMBL1157539, “Thousands of chemical starting points for antimalarial lead identification” (Nature, 2010).

test system: HepG2; assay: GSK_TCMDC: Percent inhibition of human HepG2 cell line. Test compounds present at 10uM.; assay type: functional

SMILES | Inhibition [%]
Clc1ccc2c(NN=Cc3cccnc3)ccnc2c1 | 0
O=C(C=Cc1ccccc1)Nc1ccc(C#CC=Cc2ccc(NC(=O)C=Cc3ccccc3)cc2)cc1 | 26
CCCCNCc1ccc(-c2nc(CN(CCCn3ccnc3)C(=O)NC3CC3c3ccccc3)cs2)cc1.O=C(O)C(F)(F)F (stereo not given) | 21
Cn1nc(C(F)(F)F)c(-c2ccc(F)cc2)c1NC(=O)Nc1ccc(F)cc1 | 5
CS(=O)(=O)c1ccc(CNCc2cccc(-c3cccc(-c4nc5cc(C(F)(F)F)ccc5[nH]4)c3)c2)cc1.O=C(O)C(F)(F)F | 5
O=C(/C=C/c1ccc(Cl)c(Cl)c1)NCCCCCN1CCC(NC(=O)Nc2ccccc2Cl)CC1 | 56
C[C@@H](Nc1nc(NCc2ccccc2)c2sccc2n1)c1ccccc1 | 31
CCCCCC1c2[nH]c3ccccc3c2CCN1C(=O)OCc1ccccc1 (stereo not given) | 3
O=C1Nc2cccc3c2C1(CCCCN1CCC(c2c[nH]c4cc(C(F)(F)F)ccc24)CC1)CCC3 (stereo not given) | 99
CN(C)c1ccc(/N=C2/N/C(=N/c3ccc(N(C)C)cc3)c3ccccc32)cc1 | 23
Cc1cc(NCCCN2CCCC2=O)n2c(nc3ccccc32)c1C#N | 4
O=C(Nc1ccc(-c2nc3ccccc3[nH]2)cc1)C1CCN(Cc2cccc(F)c2F)CC1 | 23
CN1CCc2ccc(NC(=O)Nc3ccc(-c4ccccc4)cc3)cc2C1 | 24
Cc1cc(NCCC(=O)NCCOc2ccccc2)nc(NCCOc2ccccc2)n1.O=C(O)C(F)(F)F | 8
COc1ccc(CN2CCCN(Cc3cccc(C(=O)Nc4ccc(C)c(F)c4)c3)CC2)cc1.O=C(O)C(F)(F)F | 49
CCc1ccc(CN2CCC(CNC(=O)c3cc(-c4ccccc4Cl)cs3)C2)cc1.O=C(O)C(F)(F)F (stereo not given) | 14
Cc1cc(NCCC(=O)Nc2ccccc2)nc(NCCc2ccccc2)n1.O=C(O)C(F)(F)F | 0
CC(=O)c1ccc2c(c1)CCN(CCC1CCC(NC(=O)c3cc4ccccc4[nH]3)CC1)CC2.Cl (stereo not given) | 64
O=C(Nc1ccc(Cn2nc(Cl)c(N3CCNCC3)cc2=O)cc1)Nc1ccc(-c2ccccc2)cc1.O=C(O)C(F)(F)F | 99
CC(C)CCOc1ccc(NC(=O)c2cccs2)cc1 | 11

SMILES | Inhibition [%]
O=C(NC1CCN(CCN2CCc3ccccc3CC2)CC1)c1ccc(-c2ccc(C(F)(F)F)cc2)cc1 | 45
O=C(NCCN1CCOCC1)c1ccc(N2CCC(Oc3ccc4ccccc4c3)CC2)nc1 | 1
O=C(CSc1nc2ccccc2c(=O)n1CC1CCCO1)Nc1cc(C(F)(F)F)ccc1Cl (stereo not given) | 12
CCCCNC(=N)Nc1ccc(OCCCOc2ccc(NC(=N)NCCCC)cc2)cc1 | 15
CCC(C)OC(=O)C1=C(C)NC2=C(C(=O)CC(c3ccc(OC)c(OC)c3)C2)C1c1ccc(O)cc1 (stereo not given) | 3
CC(Oc1ccc(Cl)cc1)C(=O)Nc1cc(C(F)(F)F)ccc1-n1cncn1 (stereo not given) | 0
C=C[C@H]1CN(CCCCCCC)CC[C@H]1CCN(C)c1ccnc2ccc(OC)cc12.O=C(O)C(=O)O | 22
CCCOc1cc(OCCC)cc(-c2cc(=O)c3ccccc3[nH]2)c1 | 33
COc1cc(Nc2nccc(Nc3ccc4c(C)n[nH]c4c3)n2)cc2ccccc12.Cl | 13
CO/C(=C\C=C\c1cc2cc(Cl)c(Cl)cc2[nH]1)C(=O)NC1CC(C)N(C)C(C)C1 (stereo not given) | 64
CN(C)c1nc(NCc2ccccc2)nc(N/N=C/c2cc([N+](=O)[O-])ccc2O)n1 | 48
Cc1[nH]c(C)c(-c2ccc(-c3ccc(C#N)cc3)nc2)c(=O)c1Br | 5
CCCCCCCCNCc1c(O)ccc2ccccc12.Cl | 0
CC(C)[C@@H](NC(=O)NC1CCC(CCN2C3CCC2CC(OC(=O)C(CO)c2ccccc2)C3)CC1)C(O)(c1ccccc1)c1ccccc1 (stereo not given in full) | 19
Cc1ccc(NC(=O)C(C)Sc2nnc(-c3ccccc3Br)[nH]2)cc1 (stereo not given) | 2
CNS(=O)(=O)c1ccc2c(c1)nc(C1CCN(CC3CCC(NC(=O)/C=C/c4ccc(Cl)c(Cl)c4)CC3)CC1)n2C (stereo not given) | 5
c1ccc(Oc2ccc(Nc3nc(NCCc4c[nH]cn4)nc(NC4CCCC4)n3)cc2)cc1 | 0
Cc1cc(N2CCCC2)nc(Nc2ccc(NC(=O)COc3ccccc3)cc2)n1 | 43
COc1cc(CN=C(S)NN=C(C)c2ccccn2)cc(OC)c1OC | 45
O=[N+]([O-])c1cccc(Nc2nccc(-c3cnn4ncccc34)n2)c1 | 33
